# HT1080 IDH1KD tx: qHTS for induction of synthetic lethality in tumor cells producing 2HG: qHTS for the HT-1080-IDH1KD cell line; Potency, µM (titrated, usually from 46.1 µM), for the others: at the top dose activity, negative = toxicity, actives largely listed as cytotoxic; HT-1080 IDH1 knockdown viability, ATP luminescence, 48 h; 360,000 tested, 2% active;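 also: potency is read from the fitted curve at half-maximal effect; 0% = DMSO wells and -100% = cell-free medium wells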
#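 IDH1KD HT-1080 cells, 750/well, RPMI + 5% FBS; compound pinned after 2 h settling; 48 h, 37 °C; CellTiter-Glo luminescence; % activity normalised to DMSO and no-cell wells; curves fitted, classed by r2 and efficacy.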
# IL-1B inflam inh: qHTS for Inhibitors of Inflammasome Signaling: IL-1-beta AlphaLISA Primary Screen. THP-1 LPS/ATP IL-1B secretion, AlphaLISA, 16 h; stronger effect = lower value. activity change, % at 57.5 µM. 360,000 tested, 4.7% active. AID 743279, 2014; in the data active = activity change below about -50%; inconclusive = mostly about -30% to -49%
#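 THP-1 cells pretreated 1 hr with compounds (up to 57.5 uM final), then stimulated with LPS (250 ng/mL final) plus ATP (1.25 mM final); secreted IL-1B measured by AlphaLISA after 16 hr, decreased signal indicating inhibition.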
# HT1080NT lethal: qHTS for induction of synthetic lethality in tumor cells producing 2HG: qHTS for the HT-1080-NT fibrosarcoma cell line; HT-1080-NT fibrosarcoma viability, CellTiter-Glo ATP luminescence, 48 h; Potency, µM (top dose mostly 46.1 µM), for inactives: top-dose activity, negative = less viability, most hits filed as cytotoxic; 360,000 tested, 1.6% active;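 also: NT is the 2HG producing partner of a matched IDH1 knockdown line; potency is read from the fitted curve at half-maximal effect; 0% = DMSO-treated cells and -100% = media-only wells without cells; nearly all actives have a fitted effect of over 55% in size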
#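 HT-1080-NT; 750 cells/well; 5% FBS RPMI; 48 h compound, 37 degrees C; CellTiter-Glo luminescence; curve fitting and curve-class assignment.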
# TDP1 cell CPT: qHTS for Inhibitors of human tyrosyl-DNA phosphodiesterase 1 (TDP1): qHTS in cells in presence of CPT; 420,000 tested, 12% active; Potency, µM (titrated, usually from 46.2 µM), for the others: at the highest dose activity change, negative = growth inhibition, hits mostly inhibitors; AID 686979, 2013; chicken DT40 Tdp1-/-;hTDP1 cells + 20 nM CPT, ATP luminescence, 48 h; also: potency is read from the fitted curve at half-maximal effect; nearly all actives have a fitted effect of over 55% in size
#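 Chicken DT40 Tdp1-/- cells stably complemented with human TDP1 were seeded at 400 cells/well in medium containing 20 nM camptothecin, exposed to pin-transferred compounds, and grown at 37 °C for at least 48 hr. Viability was read as ATP luminescence.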
# TDP1 cell noCPT: qHTS for Inhibitors of human tyrosyl-DNA phosphodiesterase 1 (TDP1): qHTS in cells in absence of CPT; DT40 Tdp1-/- hTDP1 cells, no CPT, ATP luminescence, 48 h; Potency, µM (top dose mostly 46.2 µM), for inactives: top-dose activity change, negative = growth inhibition, hits mostly inhibitors; 420,000 tested, 15% active; AID 686978, 2013; also: potency is read from the fitted curve at half-maximal effect; nearly all actives have a fitted effect of over 55% in size
#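 Growth of hTDP1-complemented DT40 Tdp1-knockout cells is measured by ATP luminescence after at least 48 hr compound exposure at 37 °C, with DMSO substituting for the 20 nM CPT used in the parallel screen.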
# * hit, by the source's call; ? = inconclusive; · = no result given; [ ] = dose if it differs, or a comment. This is a sample that favours compounds with a hit; in the whole collection about 19% have one here. Unless noted, calls follow the shape of the dose curve; as a rule, active = well fitted curve in the direction sought with a large enough effect; inconclusive = small, poorly fitted or top-dose-only effect, or another doubt; inactive = no such curve, though single readings can be large; an effect the other way counts as inactive or inconclusive. Unless noted, % is scaled to controls: 0 for no effect and ±100 for the full control effect.
SMILES,HT1080 IDH1KD tx,IL-1B inflam inh,HT1080NT lethal,TDP1 cell CPT,TDP1 cell noCPT
CC(=O)Nc1cccc(-c2ccnc3c2CC(C(=O)Nc2cccc(N(C)C)c2)O3)c1 (stereo unspecified),?,-0.3,?,13µM*,10.3µM*
Cc1cc(Cl)ccc1C(O)c1ncc(-c2ccc(Cl)cc2)[nH]1 (stereo unspecified),?,-9.9,?,13µM*,?
CC(NC(C(=O)c1ccccc1)c1ccccc1)c1ccccc1 (stereo unspecified),-1.5%,-20.0,1.9%,3.6%,-13.8%
CC(=O)N(C1=C(N)C(=O)c2ccccc2C1=O)c1ccccc1,?,51.7,-27.1%,23.1µM*,13µM*
COc1ccc(-c2nnc(SCC(=O)NC3CC3)o2)cc1,5.4%,17.3,-1.4%,5.2%,-5.5%
CCCc1cc(=O)[nH]c(SCC(=O)NC(=O)OCC)n1,3.5%,9.2,1.4%,-2.2%,0.4%
O=C(Nc1ccc(F)cc1)C(c1ccncc1)N1CCN(C(=O)c2ccco2)CC1 (stereo unspecified),1.3%,0.0,-1.2%,7.9%,-5.9%
Cn1c(N2CCN(C(=O)Nc3ccc(C(F)(F)F)cc3)CC2)nc2ccccc21,-17.6%,-13.0,-4.5%,18.4µM*,20.6µM*
Cn1c(=O)c2c(-c3ccccc3)n3c(c2n(C)c1=O)C(c1ccccc1[N+](=O)[O-])Nc1ccccc1-3 (stereo unspecified),·,·,·,23.1µM*,-81.8%
COc1ccc(C(C(=O)NCc2ccccc2)N(C(=O)Cn2nnc3ccccc32)c2ccc(F)cc2)cc1 (stereo unspecified),·,·,·,?,14.6µM*
O=C1C=C(c2ccccc2C(F)(F)F)C[C@@H](c2ccc3c(c2)OCO3)C1,-29.9%,-12.8,?,?,18.4µM*
CCCCC1=CC2=CC(=O)C(C)(OC(=O)CC)C(=O)C2=CN1Cc1ccc2c(c1)OCO2 (stereo unspecified),1.0%,35.2,-26.4%,?,14.6µM*
O=C(COC(=O)c1ccc(Cl)cc1[N+](=O)[O-])NCc1ccco1,9.6%,1.6,7.6%,7.9%,8.3%
Cc1cc(C)nc(SCNC(=O)c2ccccc2)n1,7.08µM*,8.7,5.01µM*,-0.6%,20.2%
O=C(NCC1CCC2(CCN(Cc3ccc4ncccc4c3)CC2)O1)C1CCCO1 (stereo unspecified),·,·,·,-7.1%,-13.5%
CCCCn1c(N)c(N(CC)C(=O)CCNC(=O)NC23CC4CC(CC(C4)C2)C3)c(=O)[nH]c1=O,-2.5%,-11.9,-7.3%,18.3%,0.6%
COc1cccc(CNC(=O)CN2C(=O)CSc3c2c(C)nn3-c2ccccc2)c1,·,·,·,-24.5%,-28.5%
COc1ccccc1N1CCN(C(=O)c2onc(C)c2Cl)CC1,?,78.4,?,?,?
Cc1c(NC(=S)NC(=O)C(C)(C)C)cccc1[N+](=O)[O-],-18.9%,4.5,-1.4%,-2.5%,?
CCOc1ncccc1C(=O)Nc1ccc(C)c(S(=O)(=O)N2CCCCCC2)c1,-18.0%,-4.5,-9.5%[9.24 µM],18.4µM*,?
Cc1ccc(OCC(=O)Nc2cccc(C)n2)c(C)c1,-4.5%,-26.2,-1.4%,-11.7%,-12.9%
COc1ccc(CNC(=O)C2CCN(C(=O)c3ccc(-n4ccc5ccccc54)s3)CC2)cc1,·,·,·,10.3µM*,13µM*
Cc1ccc2oc(C(F)(F)C(F)F)cc(=O)c2c1,13.1%,-4.5,19.1%,8.9%,-15.2%
CCOc1ccccc1NC(=O)C(Cc1ccccc1)NS(=O)(=O)c1ccc(Br)s1 (stereo unspecified),·,·,·,23.1µM*,?
CCn1nc(C(C)C)cc1C(=O)N1CCCC(CO)(Cc2ccc(F)cc2F)C1 (stereo unspecified),10.0%,27.9,-1.9%,23.1µM*,?
SMILES,HT1080 IDH1KD tx,IL-1B inflam inh,HT1080NT lethal,TDP1 cell CPT,TDP1 cell noCPT
Cc1cc(C)cc(NC(=O)CN2C(=O)CCc3cc(S(=O)(=O)N4CCCCC4)ccc32)c1,·,·,·,16.4µM*,?
CN(C(=O)CNc1ccccc1Cl)C1CCS(=O)(=O)C1 (stereo unspecified),2.1%,44.2,10.0%,-1.1%,5.2%
CCC1CN(CCNC(=O)C2CCCCN2C)Cc2cc(OC)ccc2O1 (stereo unspecified),·,·,·,3.9%[9.04 µM],-7.2%
Cc1ccc(C(=O)CN2C(=O)c3ccccc3S2(=O)=O)cc1,-2.6%,13.0,9.5%,27.7%,7.3%
CN1CCN(c2ccc(-c3ccc4ccccc4n3)cc2)CC1,?,-65.3*,?,?,18.4µM*
CCn1c(SCC(=O)NC2=NCCS2)nnc1C(C)NC(=O)c1ccc(Cl)cc1 (stereo unspecified),-0.4%,-16.8,5.2%,-8.7%,-1.6%
O=C(NC1CCN(Cc2ccc(Cl)c(Cl)c2)CC1)c1ccccc1,-0.5%,-18.8,-1.0%,20.6µM*,?
O=C(O)c1cc(-c2ccc3c(c2)OCO3)nc2ccc(Br)cc12,-6.8%,13.9,-21.0%,-19.7%,-2.1%
COc1ccc(Oc2ncc3nc(-c4cccc(C#N)c4)c(=O)n(C)c3n2)cc1,·,·,·,9.7%,28.0%
COc1ccc(-c2noc(CSc3nc(-c4ccccc4)cc(=O)[nH]3)n2)cc1,3.2%,65.5,7.4%,-28.0%,-2.6%
Cc1ccc(S(=O)(=O)N2CCN(c3ncnc4c3cnn4-c3ccccc3)CC2)cc1,9.1%,-2.3,7.7%,-0.6%,-16.7%
Cc1cc(S(=O)(=O)Nc2cc(C)c(O)c(C)c2)c(C)s1,?,-14.7,?,2.59µM*,2.91µM*
C[C@]12c3[nH]c4ccc(Cl)cc4c3CCN1C(=O)[C@@H](CC(=O)NCCC1=CCCCC1)C[C@@H]2C(=O)N1CCOCC1,-20.7%,-25.3,-22.5%,11.6µM*,16.4µM*
COc1ccc(-n2c(=O)c(-c3ccc(F)cc3)nc3cncnc32)cc1,·,·,·,-8.0%,-9.0%
Cc1cc(S(=O)(=O)Nc2cccnc2)c(C)s1,8.7%,1.7,9.5%,-8.1%,-16.5%
COc1c(CC=C(C)C)c(O)cc2oc(=O)c3c4ccc(O)cc4oc3c12,-1.1%,-4.2,1.2%,?,18.4µM*
O=C(CC[C@H]1O[C@@H](n2cnc3c(NC(=O)c4ccccc4)ncnc32)[C@H](O)[C@@H]1O)N[C@@H](CO)Cc1c[nH]c2ccccc12,10.7%,0.0,22.8%,-16.2%,-5.2%

# Screening results: PubChem, National Center for Advancing Translational Sciences (NCATS)
